Test results as given in the supplement of paper PMC10338343.
± gives the standard deviation. Over roughly 3,700 sequences, “pre-steady-state target cleavage rate” has its median near 0.02; the highest 2% begin near 0.23. This is one part of a sample in which the highest values are shown more often than they occur.

tested on: MILI (PIWIL2) piRISC loaded with Kctd7 piRNA (26 nt); experiment: pre-steady-state target cleavage rate (min^-1); MIWI and MILI are mouse PIWI proteins and EfPiwi is from a freshwater sponge; tags in brackets are library labels; higher = faster piRNA-guided slicing of the target; conditions: guide: Kctd7 piRNA 5'p-UGUUAAUCUCUCAGAGAAGGUGACAG; auxiliary factor: 500 nM mouse GTSF1
Experimental: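 Cleave-'n-Seq: a library of target RNAs (target site embedded in constant flanks, ACAGCATTCCGCGTTAGTGATATCCG... 5' flank; DNA-blocked outside the site) at 0.1 nM was incubated with 1 nM active mouse MILI or MIWI piRISC (synthetic 5'-monophosphorylated piRNA guide) with or without 500 nM mouse GTSF1 at 33 °C for 1 min to 16 h. Uncleaved targets were sequenced and normalised to non-target controls, and the pooled three trials were fitted to a burst-and-steady-state model to give the pre-steady-state cleavage rate (min^-1; k3 is constrained to at most 1e-4). Sequence is the target site only; target names encode pairing extent (gX:gY) and contiguous / 1-mismatch / 2-mismatch / bulge geometry. Fits with R² ≤ 0 are excluded.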

UAGUGUGUCACCUACACUGAGAGAUUAACA and UAGUCUGUCACCUUCAUCUGAGAGAUUAACA are within error of each other in “pre-steady-state target cleavage rate” value: 0.15 ± 0.011 for the first, 0.204 ± 0.052 for the second.

Compared with UAGUGAGUCACCUUCUUGAGAGAUUAACA, UAGUCUGUCACCUUCUUUGAGAGAUUAACA is higher in “pre-steady-state target cleavage rate” value: 0.0386 ± 0.014 for the first, 0.259 ± 0.019 for the second.

Compared with UAGUGAGUCACCUUCUUUGAGAGAUUAACA, UAGUCUGUCACCUUCUUCUGAGAGAUUAACA is lower in “pre-steady-state target cleavage rate” value: 0.334 ± 0.029 for the first, 0.0864 ± 0.021 for the second.

Going from UAGUGUGUCACCUUCUUUGAGAGAUUAACA to UAGUCUGUCACCUUCUUGAGAGAUUAACA, the “pre-steady-state target cleavage rate” value falls from 0.229 ± 0.016 to 0.07 ± 0.023.

Going from UAGUGAGUCUCCUUCACUGAGAGAUUAACA to UAGUGACUCUCCUUCUGUGAGAGAUUAACA, the “pre-steady-state target cleavage rate” value falls from 0.166 ± 0.016 to 0.0558 ± 0.01.

First: UAGUGACAGACGUUCUCUCAGAGAUUAACA
Second: UAGUCUGUCACCUUCUCUGAGAGGAUUAACA
The “pre-steady-state target cleavage rate” value of the first is lower: 0.0137 ± 0.0054 for the first, 0.174 ± 0.019 for the second.

First: UAGUCUGUCACCUUCUCUGAGAGAUUAACG [g2:g26:cont:t1G]
Second: UAGUCUGUCACCUUCUCUGAGAGAUUAAA
The “pre-steady-state target cleavage rate” value of the first is higher: 0.196 ± 0.011 for the first, 0.13 ± 0.026 for the second.

UAGUCUCUCACCUUGUCUGAGAGAUUAACA and UAGUCUGUCACCUUCUCUCUGAGAUUAACA are within error of each other in “pre-steady-state target cleavage rate” value: 0.0068 ± 0.0039 for the first, 0.00967 ± 0.0028 for the second.

UAGUCUGUCACCUUCUCUGAGAGAUUAAUCA and UAGUCUUCACCUUCUCUGAGAGAUUAACA are within error of each other in “pre-steady-state target cleavage rate” value: 0.258 ± 0.041 for the first, 0.213 ± 0.019 for the second.

Compared with UAGUCCUGUCACCUUCUCUGAGAGAUUAACA, UAGUCGUGUCACCUUCUCUGAGAGAUUAACA is lower in “pre-steady-state target cleavage rate” value: 0.275 ± 0.026 for the first, 0.199 ± 0.01 for the second.

First: UAGUCUGUCACCUUCUCUGAGAGAUUUAACA
Second: UAGUCUUGUCACCUUCUCUGAGAGAUUAACA
The “pre-steady-state target cleavage rate” value of the first is lower: 0.245 ± 0.023 for the first, 0.341 ± 0.058 for the second.

UAGUCUGUCACCUUCUCUGAGAGAUUAAUA and UAGUCUGUCACCUUCCUGAGAGAUUAACA are within error of each other in “pre-steady-state target cleavage rate” value: 0.118 ± 0.02 for the first, 0.0844 ± 0.028 for the second.

Going from UAGUGUGACACCUUCUGUGAGAGAUUAACA to UAGUCUGUCACCUACUCUGAGAGAAUAACA, the “pre-steady-state target cleavage rate” value falls from 0.123 ± 0.015 to 0.0882 ± 0.017.

UAGUGACUCACCUUCUCUGAGAGUUUUACA and UAGUGACAGUGCUUCUCUGAGAAAUUAACA are within error of each other in “pre-steady-state target cleavage rate” value: 0.0214 ± 0.01 for the first, 0.00916 ± 0.0047 for the second.

Compared with UAGUCUGUCACCUUCAGAGAGAGAUUAACA, UAGUGACAGUCCUUCUCUGAGGAGAUUAACA is lower in “pre-steady-state target cleavage rate” value: 0.0227 ± 0.0099 for the first, 0.00431 ± 0.0026 for the second.

Compared with UAGUGACAGUGGAAGAGUGACAGAUUAACA, UAGUCUGUCACCUCUCUCUGAGAGAUUAACA is higher in “pre-steady-state target cleavage rate” value: under 0.0001 for the first, 0.164 ± 0.015 for the second.

Compared with UAGUCUGUCACCUCUCUGAGAGAUUAACA, “UAGUCUGUCACCUUCUCUGAGAGAUUAACC [g2:g26:cont:t1C]” is lower in “pre-steady-state target cleavage rate” value: 0.208 ± 0.018 for the first, 0.173 ± 0.013 for the second.

UAGUCUGUCACCCUCUCUGAGAGAUUAACA and “UAGUCUGUCACCUUCUCUGAGAGAUUAACU [g2:g26:cont:t1U]” are within error of each other in “pre-steady-state target cleavage rate” value: 0.238 ± 0.018 for the first, 0.244 ± 0.026 for the second.

First: UAGUCUGUCACCUUCUCUGAGAGAUUAACA [g2:g26:cont:t1A]
Second: UAGUGACACACCUUCUCAGAGAGAUUAUGA
The “pre-steady-state target cleavage rate” value of the first is higher: 0.22 ± 0.013 for the first, 0.0269 ± 0.01 for the second.

UAGUGUGUCACCUUCUCUGAGAGAUUAAUA and UAGUGUGUCACCUUCUCUGAGAGAUUAAUCA are within error of each other in “pre-steady-state target cleavage rate” value: 0.236 ± 0.037 for the first, 0.18 ± 0.032 for the second.

Compared with UAGUGUGUCACCUUCUCUGAGAGAUUAAAA, UAGUGUGUCACCUUCUCUGAGAGAUUAAA is higher in “pre-steady-state target cleavage rate” value: 0.108 ± 0.022 for the first, 0.234 ± 0.064 for the second.

Compared with UAGUGUGUCACCUUCUCUGAGAGAUUAAGA, UAGUGUGUCACCUUCUCUGAGAGAUUAAACA is higher in “pre-steady-state target cleavage rate” value: 0.145 ± 0.036 for the first, 0.214 ± 0.029 for the second.

Going from UAGUGACAGUGCUUCUCUGAGAGAAUUAACA to UAGUGUGUCACCUUCUCUGAGAGCAUUAACA, the “pre-steady-state target cleavage rate” value rises from 0.0127 ± 0.0041 to 0.17 ± 0.022.

Compared with UAGUCUCUCACCUUCUCUGAGAGAUAAACA, UAGUGUGUCACCUUCUCUGAGAGAUUGACA is higher in “pre-steady-state target cleavage rate” value: 0.0206 ± 0.0076 for the first, 0.25 ± 0.063 for the second.

Going from UAGUGUGUCACCUUCUCUGAGAGAUUCACA to UAGUGUGUCACCUUCUCUGAGAGAUUGAACA, the “pre-steady-state target cleavage rate” value falls from 0.239 ± 0.049 to 0.0931 ± 0.017.

Compared with UAGUGAGUCACCUUCUCUGAGAGAUUGACA, UAGUCUGUCACCUUCUCUGAGAGAUUUUGA is lower in “pre-steady-state target cleavage rate” value: 0.208 ± 0.042 for the first, 0.0133 ± 0.0061 for the second.

UAGUCUGUCACCUUCUCUGAGAGAUUGAACA and UAGUGUGUCACCUUCUCUGAGAGAUAUUCA are within error of each other in “pre-steady-state target cleavage rate” value: 0.214 ± 0.029 for the first, 0.143 ± 0.047 for the second.

UAGUCUGUCACCUUCUCUGAGAGAUUGACA and UAGUGUGUCACCUUCUCUGAGAGAUUCAACA are within error of each other in “pre-steady-state target cleavage rate” value: 0.246 ± 0.044 for the first, 0.219 ± 0.038 for the second.

First: UAGUGUGUGACCUUGUCUGAGAGAUUAACA
Second: UAGUGAGUCACCAUCUCUGACAGAUUAACA
The “pre-steady-state target cleavage rate” value of the first is higher: 0.0744 ± 0.014 for the first, 0.0409 ± 0.0068 for the second.

First: UAGUGACUCACCUUCUCUGAGAGCAUUAACA
Second: UAGUGACAGUGGAAGACUGACAGAUUUACA
The “pre-steady-state target cleavage rate” value of the first is higher: 0.144 ± 0.016 for the first, under 0.0001 for the second.

Compared with UAGUGACAGUCAUUCUCUGAGAGAUUAACA, UAGUGACAGACCUUCUCUGAGAAAUUAACA is higher in “pre-steady-state target cleavage rate” value: 0.00865 ± 0.0029 for the first, 0.0522 ± 0.015 for the second.

Going from UAGUGACAGACGCUUCUCUGAGAGAUUAACA to UAGUGAGUCAGCUUCUCUGAGAGAUUUACA, the “pre-steady-state target cleavage rate” value rises from 0.0399 ± 0.0079 to 0.1 ± 0.018.

Compared with UAGUGUGACACCAUCUCUGAGAGAUUAACA, UAGUGACAGUCCGUCUCUGAGAGAUUAACA is lower in “pre-steady-state target cleavage rate” value: 0.137 ± 0.011 for the first, 0.0557 ± 0.0066 for the second.

Going from UAGUCUGUCAGCUUCACUGAGAGAUUAACA to UAGUGACACACCUUCUCUGAGAGAUUAUGA, the “pre-steady-state target cleavage rate” value falls from 0.0681 ± 0.0072 to 0.0394 ± 0.012.

UAGUGUGUCACCUACUCUGAGACAUUAACA and UAGUCUGUCACCUUCUCUGAGAGAUUAAAA are within error of each other in “pre-steady-state target cleavage rate” value: 0.0742 ± 0.019 for the first, 0.12 ± 0.031 for the second.

First: UAGUCUGUCACCUUCUCUGAGAGUUUAACA
Second: UAGUCUGUCACCUUCUCUGAGAGUAUUAACA
The “pre-steady-state target cleavage rate” value of the first is higher: 0.238 ± 0.04 for the first, 0.173 ± 0.013 for the second.

UAGUCUGUCACCUUCUCUGAGAGUAUAACA was tested, and the “pre-steady-state target cleavage rate” value was 0.122 ± 0.022.
